In all, about 17,000 compounds went through this assay and about 260 (1.5%) were called active.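 How the source made its calls: active means spot fluorescence over background with P-value below 7% in all four replicate spots, showing protein binding; inactive means the rest.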 The list comes from a sample in which actives are over-represented; it also holds similar structures and randomly drawn compounds.

Sequence of Myc proto-oncogene protein (Homo sapiens) (P01106 whole entry, looked up): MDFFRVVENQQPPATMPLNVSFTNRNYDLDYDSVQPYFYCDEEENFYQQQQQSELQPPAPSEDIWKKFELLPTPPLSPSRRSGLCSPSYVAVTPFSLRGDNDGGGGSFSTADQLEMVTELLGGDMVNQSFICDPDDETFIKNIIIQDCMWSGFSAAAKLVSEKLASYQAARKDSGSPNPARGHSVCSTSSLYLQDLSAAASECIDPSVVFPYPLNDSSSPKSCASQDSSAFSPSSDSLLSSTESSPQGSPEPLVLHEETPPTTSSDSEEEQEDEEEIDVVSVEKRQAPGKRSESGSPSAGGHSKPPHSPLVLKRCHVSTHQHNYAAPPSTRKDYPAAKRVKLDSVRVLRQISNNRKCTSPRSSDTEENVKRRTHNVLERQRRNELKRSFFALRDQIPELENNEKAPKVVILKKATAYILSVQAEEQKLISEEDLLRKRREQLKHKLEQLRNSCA

This experiment has as its target Myc proto-oncogene protein (Homo sapiens) (UniProt P01106). Put plainly: small molecules binding His-tagged c-Myc – biochemical, small molecule microarray, anti-His fluorescence, primary screen (AID 624141).
Regarding `COc1ccc(NC(=O)N(C)C[C@@H]2Oc3ccc(NS(C)(=O)=O)cc3C(=O)N([C@@H](C)CO)C[C@@H]2C)cc1`, the call was inactive.
On to `Cc1noc(C)c1NC(=O)N(C)C[C@@H]1Oc2ccc(NC(=O)C3CC3)cc2C(=O)N([C@H](C)CO)C[C@@H]1C`, for which the call was inactive.
The entry for `O=C(CN1CCOCC1)Nc1ccc(S(=O)(=O)N2CCCC2)cc1` is “inactive”.
As to `Cc1noc(C)c1NC(=O)N(C)C[C@@H]1Oc2ccc(NC(=O)Nc3ccc4c(c3)OCO4)cc2C(=O)N([C@H](C)CO)C[C@H]1C`, the molecule was classed as inactive.
As to `C[C@H]1CN([C@@H](C)CO)C(=O)c2cccc(NC(=O)Nc3ccccc3)c2O[C@@H]1CN(C)S(=O)(=O)c1ccc(F)cc1`, the call was inactive.
Take `Cc1noc(C)c1S(=O)(=O)Nc1ccc2c(c1)C(=O)N([C@@H](C)CO)C[C@H](C)[C@@H](CN(C)C)OCCCC[C@@H](C)O2`: the molecule was classed as inactive.
The entry for `C[C@@H]1CN([C@@H](C)CO)C(=O)CCCn2cc(nn2)CO[C@H]1CN(C)C(=O)Nc1ccc(N2CCCCC2)cc1` is “inactive”.
Consider `O=C1O[C@@H](c2ccccc2)[C@@H](c2ccccc2)N2[C@@H](c3ccccc3OCCO)[C@]3(C(=O)Nc4ccccc43)[C@@H](C(=O)N3CCCCCCC3)[C@H]12`, for which the outcome was active.
With `C[C@@H]1CN([C@@H](C)CO)C(=O)c2cc(NC(=O)Cc3ccccc3)ccc2O[C@@H](C)CCCCO[C@@H]1CN(C)C(=O)Nc1ccccc1`, the molecule was called inactive.
Turning to `CCc1ccc2c(c1)c1nc3ccccc3nc1n2CC(=O)OC`, the outcome was active.
For the molecule `C/C(=C\CC[C@H](CO)[C@@H]1CC[C@]2(C)C3=C(CC[C@@]12C)[C@@]1(C)CCC(=O)C(C)(C)C1CC3)C(=O)O` (stereo partly specified), the outcome was inactive.
For the molecule `NC(=O)C1=C[C@H](c2csc3ccccc23)C[C@H](OCc2ccc(CO)cc2)O1`, the molecule was called inactive.
Turning to `CN1CCN(C(=O)C2=C[C@@H](c3ccc(Br)cc3)C[C@@H](OCCCCO)O2)CC1`, the outcome was inactive.
Take `OC1(c2ccc3c(c2)OCO3)OCC2C(c3ccc4c(c3)OCO4)OCC21O` (stereo unspecified): the result was inactive.
As to `C=C(C(=O)O)C1CCC(CCC)OC1=O` (stereo unspecified), the call was inactive.
For the molecule `Cc1ccc(OCC(=O)Nc2cc(-c3nc4cc(C)c(C)cc4o3)ccc2C)cc1`, the molecule was called inactive.
As for `C[C@H](CO)N1C[C@H](C)[C@H](CN(C)S(=O)(=O)c2cn(C)cn2)Oc2ccc(N(C)C)cc2C1=O`, the outcome was inactive.
`CC(C)NC(=O)Nc1ccc2c(c1)C(=O)N([C@H](C)CO)C[C@@H](C)[C@@H](CN(C)C(=O)c1ccncc1)OCCCC[C@H](C)O2`: the molecule was called inactive.
The result for `COc1ccc(C#Cc2ccc3c(c2)[C@]2(C(=O)N3)[C@H](c3ccccc3OCCO)N3[C@H](c4ccccc4)[C@H](c4ccccc4)OC(=O)[C@H]3[C@@H]2C(=O)N2CCCCCCC2)cc1` reads “active”; that for `C[C@H](CO)N1C[C@H](C)[C@@H](CN(C)C(=O)Nc2cccc3ccccc23)OCCCC[C@H](C)Oc2ccc(N(C)C)cc2C1=O`, “active”; that for `C[C@@H]1CCCCO[C@H](CN(C)C(=O)Cc2ccccc2)[C@H](C)CN([C@H](C)CO)C(=O)c2cc(NS(=O)(=O)c3cn(C)cn3)ccc2O1`, “inactive”.
The result for `C[C@@H]1CN([C@@H](C)CO)C(=O)c2cc(NS(C)(=O)=O)ccc2O[C@H]1CN(C)C(=O)Nc1ccc(F)cc1` reads “inactive”.
The result for `C[C@@H]1CCCCO[C@H](CN(C)C(=O)CCC(F)(F)F)[C@H](C)CN([C@H](C)CO)C(=O)c2cc(NS(C)(=O)=O)ccc2O1` reads “inactive”; that for `C[C@@H]1CN([C@@H](C)CO)C(=O)c2cc(NC(=O)Nc3cccc4ccccc34)ccc2O[C@@H]1CN(C)Cc1ccc(-c2ccccc2)cc1`, “inactive”; that for `C[C@H]1CN([C@@H](C)CO)C(=O)c2cc(NS(=O)(=O)c3ccccc3)ccc2O[C@@H]1CN(C)C(=O)NC1CCCCC1`, “inactive”.
With `C[C@@H]1CN([C@H](C)CO)C(=O)CCCn2nncc2CO[C@@H]1CN(C)Cc1ccc2c(c1)OCCN2C`, the molecule was classed as inactive.
As to `CC1=COC(O[C@@H]2O[C@H](CO)[C@@H](O)[C@H](O)[C@H]2O)C2C1CC(O)C2CO` (stereo partly specified), the molecule was called inactive.
As to `COCCOC(=O)N1C(=O)[C@@]2(c3cc(C#CCNC(N)=O)ccc31)[C@H](C(=O)N1CCN(c3ncccn3)CC1)[C@H]1C(=O)O[C@H](c3ccccc3)[C@H](c3ccccc3)N1[C@@H]2c1ccccc1OCCO`, the molecule was classed as inactive.
The entry for `COc1ccc(S(=O)(=O)N(C)C[C@@H]2Oc3ncc(C#Cc4ccc(F)cc4)cc3C(=O)N([C@H](C)CO)C[C@@H]2C)cc1` is “inactive”; for `C[C@@H]1CCCCO[C@H](CN(C)C(=O)Nc2ccc3c(c2)OCO3)[C@H](C)CN([C@H](C)CO)C(=O)c2cc(NS(C)(=O)=O)ccc2O1` it is “inactive”.
The entry for `Cc1scc(C(=O)NCCc2ccc(S(N)(=O)=O)cc2)c1-c1ccccc1` is “inactive”; for `COc1ccc2ccccc2c1CNCc1ccccn1` it is “active”.
As for `O=C(NCc1ccco1)c1nc2ncccn2n1`, the result was inactive.
On to `C[C@H](CO)N1C[C@H](C)[C@H](CN(C)C(=O)CCC(F)(F)F)OCCCC[C@H](C)Oc2ccc(NS(C)(=O)=O)cc2C1=O`, for which the call was active.
Turning to `O=C(Nc1ccc(Cl)cc1C(=O)NCc1ccco1)c1ccco1`, the result was inactive.
`C[C@@H]1CN([C@@H](C)CO)C(=O)Cc2cc(NC(=O)Nc3ccc(F)cc3)ccc2O[C@@H]1CN(C)C`: the call was inactive.
The result for `COc1ccc(S(=O)(=O)N(C)C[C@@H]2Oc3ccc(NC(=O)Nc4cccc5ccccc45)cc3C(=O)N([C@H](C)CO)C[C@H]2C)cc1` reads “inactive”.
On to `Cc1ccc(C(=O)CSc2nsc3sc(C(=O)c4ccc(C)cc4)c(N)c23)cc1`, for which the call was inactive.
As for `COc1ccccc1NC(=O)CNC(=O)c1ccc(C)cc1`, the molecule was called inactive.
With `C[C@H](CO)N1C[C@H](C)[C@H](CN(C)C(=O)Nc2ccc(C(F)(F)F)cc2)Oc2ccc(NS(=O)(=O)c3ccccc3)cc2CC1=O`, the molecule was called inactive.
As for `COc1cc(/C=C/C(=O)NCCc2ccc(O)cc2)ccc1O`, the call was inactive.
The result for `C[C@@H]1CCCCO[C@@H](CN(C)Cc2ccncc2)[C@@H](C)CN([C@@H](C)CO)C(=O)c2cc(N(C)C)ccc2O1` reads “inactive”; that for `CN(C)CC/C=C1\c2ccccc2CSc2ccccc21`, “inactive”; that for `C=C(C(=O)O)C1CCC2(C)CCC(=O)C(C)=C2C1` (stereo unspecified), “inactive”.
`O=C(NCCCn1ccnc1)c1cnn2c(C(F)(F)F)cc(-c3ccccc3)nc12`: the result was inactive.
Regarding `Cc1cc(C)cc(Oc2c(C(F)(F)F)oc3cc(OCC(=O)O)ccc3c2=O)c1`, the call was active.
Take `C[C@@H]1CN([C@H](C)CO)C(=O)c2cccc(NC(=O)Nc3ccc4c(c3)OCO4)c2O[C@H]1CN(C)S(=O)(=O)c1ccccc1`: the result was inactive.
For the molecule `NC(=O)NCC#Cc1ccc2c(c1)[C@]1(C(=O)N2)[C@H](C(=O)Nc2nc3ccccc3s2)[C@H]2C(=O)O[C@H](c3ccccc3)[C@H](c3ccccc3)N2[C@@H]1c1ccc(OCCO)cc1`, the result was inactive.
As to `Nc1nnc(SCCN2C(=O)c3ccccc3S2(=O)=O)s1`, the outcome was inactive.
For the molecule `Cc1noc(C)c1S(=O)(=O)Nc1ccc2c(c1)C(=O)N([C@H](C)CO)C[C@@H](C)[C@H](CN(C)C(=O)NC(C)C)OCCCC[C@@H](C)O2`, the outcome was inactive.
The result for `C[C@@H]1CCCCO[C@H](CN(C)Cc2ccncc2)[C@@H](C)CN([C@H](C)CO)C(=O)c2cc(NS(C)(=O)=O)ccc2O1` reads “inactive”; that for `c1ccc2[nH]c(NCCN3CCOCC3)nc2c1`, “inactive”.
Take `C[C@@H]1CCCCO[C@@H](CN(C)C(=O)Nc2ccccc2)[C@@H](C)CN([C@H](C)CO)C(=O)c2cc(NC(=O)Nc3ccc(F)cc3)ccc2O1`: the molecule was called inactive.
Turning to `O=C1c2ccccc2[C@](Cc2ccccc2I)(C(=O)NCc2ccccc2)[C@H](c2ccc(CO)cc2)N1C1CCCCC1`, the call was inactive.
As for `Cc1cccc(OCCCC(=O)Nc2sc3c(c2C(N)=O)CCCC3)c1C`, the result was inactive.
Consider `C=CCOC(=O)[C@H]1[C@@H]2C(=O)O[C@@H](c3ccccc3)[C@@H](c3ccccc3)N2[C@@H](c2ccc(OCCOC(=O)[C@H]3C[C@H]4C(=O)NCC(=O)N4[C@H]3c3ccc(O)cc3)cc2)[C@]12C(=O)Nc1ccccc12`, for which the molecule was classed as inactive.

Values taken from PubChem BioAssay AID624141 (Broad Institute, 2012).
